# A selection: hits, their analogues and other compounds. The true share with any hit is near 5.6%.
# RORgamma inh: ROR gamma (mouse) transcription inhibition; Drosophila S2 Gal4-RORgamma UAS-luciferase reporter, 20 h; actives 5.4% (n = 310,000); AID 2551; Potency, µM (titrated, usually from 53.6 µM), for the others: at the highest dose activity change, negative = inhibition, actives largely listed as inhibitors; note: potency is the fitted concentration of half-maximal effect; nearly all actives have a fitted effect of over 60% in size
#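 Stably transfected Drosophila Schneider cells are the test system, with ROR gamma fused to Gal4 and luciferase under UAS control; luminescence is read after 20 hr of 700 uM copper sulfate induction at ambient temperature.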
# CtBP-E1A inh: inhibitors of CtBP/E1A interaction; actives 0.49% (n = 340,000); AlphaScreen GST-E1A/His-CtBP binding, 1536-well; hits give low values; activity change, % (test concentration not listed); in the data active = activity change below about -65%; inconclusive = mostly about -30% to -63%
#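 Protein mix (5X: 125 nM each GST-E1A, His-CtBP) was incubated with pinned compound 2 h at 37 deg C in dark, in 50 mM Tris pH 8.0 buffer with 300 mM NaCl. Glutathione donor and nickel acceptor beads followed; AlphaScreen signal read after 1 h.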
# Gal4-VP16 FLuc: inhibits Gal4-VP16 luciferase reporter, ROR gamma counter-screen | Potency, µM (series often up to 53.6 µM), without a hit: top-dose activity, negative = inhibition, usual class: inhibitors | actives 3.5% (n = 310,000) | AID 2546 | Drosophila S2 Gal4-VP16 UAS-luciferase, luminescence, 20 h;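 note: Gal4-VP16 expression switched on by copper sulfate through the metallothionein promoter; potency is the fitted concentration of half-maximal effect; nearly all actives have a fitted effect of over 50% in size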
# Six1-Eya2 blk: blocks human Six1 binding to Eya2; actives 0.56% (n = 360,000); AID 651725; AlphaScreen GST-Six1/His-Eya2 binding, biochemical; hits give low values; Q15475+O00167; activity change, % (test concentration not listed); in the data active = activity change below about -65%; inconclusive = mostly about -30% to -63%
#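 Six1/Eya2 binding was read as AlphaScreen signal after compounds were pinned into GST-Six1 plus His-tagged Eya2 (5X stock 250/500 nM) in pH 8.0 Tris/NaCl/TCEP buffer, beads added, then incubated 1 h, 37 C, dark.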
# PKM2 activator: PKM2 (human) enzyme activation | P14618 | purified PKM2, Kinase-Glo ATP luminescence, activation; response scale: 0% is enzyme alone, no compound | Potency, µM (titrated, usually from 57.5 µM), for inactives: at the top dose activation, hits mostly activators | actives 0.34% (n = 260,000); note: potency is the fitted concentration of half-maximal effect; nearly all actives have a fitted effect of over 55% in size
# Target sequence (P14618 whole entry, looked up): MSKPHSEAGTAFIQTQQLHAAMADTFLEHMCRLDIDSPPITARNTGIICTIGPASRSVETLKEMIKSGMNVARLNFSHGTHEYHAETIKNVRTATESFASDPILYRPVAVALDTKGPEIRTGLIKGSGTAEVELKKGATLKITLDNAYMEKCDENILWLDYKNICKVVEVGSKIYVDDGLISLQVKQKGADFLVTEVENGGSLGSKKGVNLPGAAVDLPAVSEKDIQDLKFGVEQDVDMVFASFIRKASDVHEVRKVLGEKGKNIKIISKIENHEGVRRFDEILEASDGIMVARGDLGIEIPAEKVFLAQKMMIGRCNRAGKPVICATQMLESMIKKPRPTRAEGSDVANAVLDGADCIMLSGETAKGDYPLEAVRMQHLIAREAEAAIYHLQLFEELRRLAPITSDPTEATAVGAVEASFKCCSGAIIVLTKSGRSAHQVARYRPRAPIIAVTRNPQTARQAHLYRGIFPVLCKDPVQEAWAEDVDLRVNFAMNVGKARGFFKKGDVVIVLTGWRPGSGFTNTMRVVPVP
#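 Purified hPK-M2 (>95% pure) converted ADP (0.1 mM final) to ATP with 0.5 mM PEP in 50 mM imidazole pH7.2, KCl, MgCl2, Tween 20, BSA; 1 h at room temperature. ATP detected by Kinase-Glo luminescence.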
# An asterisk follows results filed as active; ? = inconclusive; · = not tested or not shown; [ ] = dose if it differs, or a comment. Unless noted, calls come from the whole dose curve; as a rule, active = well fitted curve in the direction sought with a large enough effect; inconclusive = small, poorly fitted or top-dose-only effect, or another doubt; inactive = no such curve, though single readings can be large; an effect the other way counts as inactive or inconclusive. % is set by controls: 0 for no effect and ±100 for the full control effect.
SMILES,RORgamma inh,CtBP-E1A inh,Gal4-VP16 FLuc,Six1-Eya2 blk,PKM2 activator
CCOC(=O)C(C)Sc1nc(-c2ccccn2)ncc1OC (stereo unspecified),7.1µM*,·,?,-91*,0%
Cc1ccn2c(NC3CCCC3)c(-c3cccs3)nc2c1,10µM*,-2,-29%,0,-3%
O=C(CN1C(=O)NC2NC(=O)NC21)N/N=C/c1ccccc1O (stereo unspecified),-41%,-90*,10%,-91*,4%
CC(NC(=O)c1cc(-c2ccncc2)nc2ccc(Br)cc12)C1CCCO1 (stereo unspecified),11%,16,-1%,8,3%
O=C(CSc1ncnc2c1nnn2Cc1ccccc1F)NCC1CCCO1 (stereo unspecified),13µM*,32,-29%,1,10%
O=C(C/C=N\OCc1ccc(Cl)cc1Cl)Nc1ccccc1,11%,-8,4%,4,0%
CNS(=O)(=O)c1cc(NC(=O)c2cnc(SC)n2-c2ccccc2)ccc1C,?,-2,-5%,-7,6%
COc1cc(/C=C/C(=O)c2cccc([N+](=O)[O-])c2)cc(OC)c1OC,16µM*,-3,?,-3,4%
CCOC(=O)CSc1nnc(-c2ccccc2NC(=O)c2ccccc2)o1,-10%,7,-7%,4,-7%
S=C(NCc1ccco1)Nc1ccccc1,8.9µM*,5,?,-1,0%
CC(C)(C)c1ccc(C(=O)Nc2ncn[nH]2)cc1,4µM*,1,?,-5,-2%
Nc1nc(-c2ccccn2)nc(N)c1Cc1ccc(Cl)cc1Cl,4µM*,-91*,8.9µM*,-80*,-8%
O=C(Nc1ncn[nH]1)c1cccc(F)c1,·,-8,·,-11,·
NS(=O)(=O)c1ccc(CCNC(=O)c2ccc(-c3ccccc3)cc2)cc1,-38%[1.91 µM],1,-1%,3,-3%
O=C(Nc1nc2ccc(F)cc2s1)c1ccc([N+](=O)[O-])o1,·,1,·,3,·
Fc1ccc(/C=N/NC(=S)Nc2ccc(Cl)cc2)cc1F,0.71µM*,0,1.4µM*,0,0%
CN(C)CCCN1C(=O)c2cccc3c([N+](=O)[O-])ccc(c23)C1=O,1.4µM*,-12,1.1µM*,-9,-20%
CCN(C(=O)c1ccc(Cl)c(S(=O)(=O)Nc2c(C)n(C)n(-c3ccccc3)c2=O)c1)c1ccccc1,·,6,·,5,·
COc1ccc(C(=O)NC(=S)N2CCOCC2)cc1Br,1.3µM*,5,1.1µM*,0,-12%
O=C(Cc1n[nH]c(=O)[nH]c1=O)N/N=C/c1ccccc1,-17%,7,-3%,6,-1%
CC(=O)c1ccc(NC(=O)C2CCCC2)cc1,10%,-6,15%,7,1%
O=C(Nc1cccc2ccccc12)C1CCCC1,-32%,11,-6%,0,-29%
COc1cc2c(cc1NC(=O)COC(=O)[C@@H](NS(=O)(=O)c1cccc(Cl)c1)C(C)C)oc1ccccc12,13µM*,-2,11µM*,-7,0%
COc1ccc(C(C)C(=O)c2ccc(O)cc2O)cc1 (stereo unspecified),-1%,·,?,·,·
O=C(NCCc1cccs1)C(c1ccccc1)c1ccccc1,3%,·,1%,2,-1%
SMILES,RORgamma inh,CtBP-E1A inh,Gal4-VP16 FLuc,Six1-Eya2 blk,PKM2 activator
Cc1cccc(C)c1NC(=S)NC(=O)c1ccccc1F,4.5µM*,2,6.3µM*,-3,7%
Fc1cc2[nH]c(=S)[nH]c2c(Br)c1N1CCSCC1,11µM*,-19,13%,-10,·
Oc1ccc(/C=N/Nc2nccnc2Cl)c(O)c1,?,-96*,16µM*,-92*,-47%
O=[N+]([O-])c1cc2c(cc1/C=N/Nc1nc(N3CCCC3)nc(N3CCCC3)n1)OCO2,-18%[10 µM],-6,-10%,17,-2%
Cc1ccc(OCc2nc(-c3ccccn3)n[nH]2)cc1,3.2µM*,-98*,5µM*,-92*,-3%
CC12CCC=CC1C(c1ccc3ccccc3c1)N(Cc1ccccc1)C2=O (stereo unspecified),?,·,3%,·,·
COc1cccc(Cn2c(NCc3ccco3)nc3c2c(=O)n(C)c(=O)n3C)c1,-38%,-3,2.8µM*,-15,-2%
O=C(Nc1cccc2ccccc12)c1ccc([N+](=O)[O-])o1,?,·,13µM*,-2,-3%
CCOc1ccc2c(c1)C(C)=CC(C)(C)N2S(=O)(=O)c1ccc(F)cc1,-32%[1.91 µM],13,-3%,-1,0%
COC(=O)CCCSc1nccn1-c1ccccc1,0%,-3,-14%,-1,-1%
CC(=O)c1cc(-c2ccc(F)cc2)n(CCC(=O)Nc2cccc(C)n2)c1C,18%,0,-1%,-16,3%
O=C(Nc1ccc(Cl)cc1)Nc1ccccc1Sc1ncc([N+](=O)[O-])s1,11µM*,-13,?,-27,-3%
CCCc1c(C(=O)N/N=C/c2sccc2C)nnn1-c1nonc1N,?,2,5.6µM*,0,·
CC(C)(C)c1ccc(/C=N/n2cnnc2)cc1,16%,0,-1%,3,-49%
CCOc1cc(NC(=S)NC)c(OCC)cc1NC(=O)c1ccc(OC)cc1,10µM*,14,?,-5,-2%
O=C(COC(=O)c1cc(S(=O)(=O)N2CCOCC2)ccc1Cl)NCc1ccccc1,·,0,·,-1,·
O=[N+]([O-])c1cccc(/C=N/NC2=NCCCCC2)c1,5%,19,-2%,8,7%
S=c1[nH]ncn2c1cc1oc3ccccc3c12,2.5µM*,1,-18%,0,-22%
O=C(CNC(=O)c1ccc(Cl)cc1Cl)NCC1CCCO1 (stereo unspecified),-3%,4,-1%,14,-4%
O=C(N/N=C/c1ccsc1)c1cc(-c2ccncc2)nc2ccccc12,11µM*,-5,-13%,-8,-1%
O=C(COC(=O)/C=C/c1ccc(OC(F)F)cc1)NC1CCCCCC1,·,1,·,-2,·
COc1ccc(S(=O)(=O)NCCC(=O)N2CCCN(C)CC2)cc1,·,4,·,2,·
CCC(C)Nc1nc(SC(C(C)=O)C(C)=O)nc(N(C)C)n1 (stereo unspecified),13µM*,-2,?,-10,-2%
O=C(Nc1ccccc1)N1CCCC2(CCN(C(=O)c3cc(C(F)(F)F)cc(C(F)(F)F)c3)CC2)C1,-7%,·,-2%,·,·
COC(=O)c1ccc(/C=N/NC(=O)C2CC(=O)N(c3ccc(OC)cc3)C2)cc1 (stereo unspecified),-4%,0,-7%,22,0%
C/C(=N\NC(=S)NCCc1ccccc1)c1ccc(C#N)cc1,4µM*,2,8.9µM*,0,0%
CN(C(=S)NC(=O)/C=C/c1ccc(F)cc1)C1CCCCC1,1.3µM*,-6,2.5µM*,-13,0%
CCc1nc2c(OCc3ccc(Cl)cc3Cl)cccn2c1N(C)C(=O)CC(C)C,·,-8,·,-1,·
Cc1cc(C(=O)Nc2cccc(C(=O)O)c2)oc1C,6.3µM*,-7,?,3,-27%
COc1cccc(NC(=S)Nc2ccc(Br)cc2Cl)c1,-2%,-10,0%,-5,1%

# High-throughput results: PubChem BioAssay, National Center for Advancing Translational Sciences (NCATS)
